# From the supplement of paper PMC10338343
# ± gives the standard deviation.
# System: MILI (PIWIL2) piRISC loaded with L1MC piRNA (26 nt)
# Assay: pre-steady-state target cleavage rate (min^-1); guide: L1MC piRNA 5'p-UAACUAAAUACUAUGCAAGCUGUAGG; MIWI and MILI are mouse PIWI proteins and EfPiwi is from a freshwater sponge; tags in brackets are library labels; higher = faster piRNA-guided slicing of the target
# Conditions: auxiliary factor: none (no GTSF1)
# Method in brief: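 In HEPES–potassium acetate buffer at 33 °C, […] transcribed, DNA-blocked target RNA library was mixed with 1 nM active affinity-purified piRISC carrying one synthetic guide, with or without 500 nM GTSF1 partner protein, for 0–8 or 0–960 min. Uncleaved targets were sequenced and normalised to depth and to weakly complementary targets; three trials were pooled and k3 was capped at 0.0001 min^-1. The pre-steady-state cleavage rate followed from a burst-and-steady-state fit.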
# 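Note: 1 nM active piRISC with 0.1 nM target library at 33 °C single turnover.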
row,Sequence,pre-steady-state target cleavage rate
1,UCCUGGAUGUCGAACGUAAGUAUUUUGUUA,< 0.0001
2,UCCUGGUACAGCUUGCAUACUUUUUAGUUA,0.00598 ± 0.0037
3,UCCUGGAUGUCGAACGUUAGUAUUUAGUGUA,< 0.0001
4,UCCUGGAUGUCGUUGCAUAGGUAUUUAGUUA,0.00509 ± 0.0029
